In the supplement of paper PMC12669032:

How the values were obtained:
Test in all cases: growth AUC relative to DMSO control (median of replicates) (fraction); higher = more growth (less inhibition), active = hit call of the paper
Settings in all cases: 20 µM; 24 h;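 active = AUC reduced over 20% with Padj below 0.05 in at least 2 of 3 replicates; inactive = otherwise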
Akkermansia muciniphila = tested on: Akkermansia muciniphila
Outline: (§1)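 OD600 was recorded every hour for 24 h in anaerobic monocultures of gut bacteria kept at 37 °C in mGAM, seeded at OD600 0.05 and given 20 µM compound in 1% DMSO. The area under each growth curve was scaled to the plate median of solvent-only wells, or to row and column medians for the industrial chemical plate. Before this step, the minimum OD was set to 0. Reported values are medians of three biological replicates run on separate days.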

Bacteroides caccae = tested on: Bacteroides caccae
Outline: as §1

Bacteroides clarus = tested on: Bacteroides clarus
Outline: as §1

Bacteroides dorei = tested on: Bacteroides dorei
Outline: as §1

Bacteroides stercoris = tested on: Bacteroides stercoris
Outline: as §1

[1] = tested on: Bacteroides thetaiotaomicron
Outline: as §1

Bacteroides uniformis = tested on: Bacteroides uniformis
Outline: as §1

[2] = tested on: Bifidobacterium longum subsp. longum
Outline: as §1

Clostridium difficile = tested on: Clostridium difficile
Outline: as §1

Collinsella aerofaciens = tested on: Collinsella aerofaciens
Outline: as §1

Coprococcus comes = tested on: Coprococcus comes
Outline: as §1

Escherichia coli ED1a = tested on: Escherichia coli ED1a
Outline: as §1

Escherichia coli IAI1 = tested on: Escherichia coli IAI1
Outline: as §1

Eubacterium rectale = tested on: Eubacterium rectale
Outline: as §1

[3] = tested on: Fusobacterium nucleatum subsp. animalis
Outline: as §1

Lactobacillus gasseri = tested on: Lactobacillus gasseri
Outline: as §1

Lactobacillus paracasei = tested on: Lactobacillus paracasei
Outline: as §1

Odoribacter splanchnicus = tested on: Odoribacter splanchnicus
Outline: as §1

[4] = tested on: Parabacteroides distasonis
Outline: as §1

Parabacteroides merdae = tested on: Parabacteroides merdae
Outline: as §1

Measured: growth AUC

O=C(O)c1ccc(Cl)cc1Cl
inactive: Akkermansia muciniphila 0.987 | Bacteroides caccae 1.03 | Bacteroides clarus 0.989 | Bacteroides dorei 0.994 | Bacteroides stercoris 0.959 | [1] 1.01 | Bacteroides uniformis 0.977 | [2] 0.699 | Clostridium difficile 0.997 | Collinsella aerofaciens 1.02 | Coprococcus comes 1 | Escherichia coli ED1a 0.986 | Escherichia coli IAI1 0.993 | Eubacterium rectale 0.957 | [3] 0.891 | Lactobacillus gasseri 0.991 | Lactobacillus paracasei 0.994 | Odoribacter splanchnicus 1.01 | [4] 0.984 | Parabacteroides merdae 0.989

Cc1nn(C)c(OCC(=O)c2ccccc2)c1C(=O)c1ccc(Cl)cc1Cl
active: [4] 0.674
inactive: Akkermansia muciniphila 1.04 | Bacteroides caccae 0.955 | Bacteroides clarus 0.978 | Bacteroides dorei 0.987 | Bacteroides stercoris 1.17 | [1] 0.933 | Bacteroides uniformis 0.852 | [2] 0.992 | Clostridium difficile 0.947 | Collinsella aerofaciens 1.01 | Coprococcus comes 1.02 | Escherichia coli ED1a 0.995 | Escherichia coli IAI1 1 | Eubacterium rectale 1.04 | [3] 1.02 | Lactobacillus gasseri 1.02 | Lactobacillus paracasei 0.991 | Odoribacter splanchnicus 0.961 | Parabacteroides merdae 0.926

CCCOC(=O)c1ccc(O)cc1
inactive: Akkermansia muciniphila 0.879 | Bacteroides caccae 0.979 | Bacteroides clarus 0.986 | Bacteroides dorei 1.02 | Bacteroides stercoris 0.993 | [1] 0.989 | Bacteroides uniformis 0.984 | [2] 1.01 | Clostridium difficile 0.98 | Collinsella aerofaciens 1.01 | Coprococcus comes 1 | Escherichia coli ED1a 0.986 | Escherichia coli IAI1 0.971 | Eubacterium rectale 0.951 | [3] 0.985 | Lactobacillus gasseri 1.06 | Lactobacillus paracasei 1.01 | Odoribacter splanchnicus 0.945 | [4] 1.01 | Parabacteroides merdae 0.988

CC(C)c1cccc2c(=O)c3ccccc3sc12
inactive: Akkermansia muciniphila 1.1 | Bacteroides caccae 0.922 | Bacteroides clarus 1.03 | Bacteroides dorei 0.913 | Bacteroides stercoris 1.21 | [1] 0.963 | Bacteroides uniformis 0.995 | [2] 1.06 | Clostridium difficile 0.895 | Collinsella aerofaciens 0.95 | Coprococcus comes 0.979 | Escherichia coli ED1a 1.03 | Escherichia coli IAI1 1.04 | Eubacterium rectale 1 | [3] 1.19 | Lactobacillus gasseri 0.968 | Lactobacillus paracasei 1.05 | Odoribacter splanchnicus 1.05 | [4] 0.952 | Parabacteroides merdae 0.885

CCS(=O)(=O)c1nnc(N(C)C(=O)NC)s1
inactive: Akkermansia muciniphila 0.883 | Bacteroides caccae 1.02 | Bacteroides clarus 0.977 | Bacteroides dorei 1.01 | Bacteroides stercoris 1.03 | [1] 1.01 | Bacteroides uniformis 0.995 | [2] 0.995 | Clostridium difficile 0.974 | Collinsella aerofaciens 1.06 | Coprococcus comes 0.938 | Escherichia coli ED1a 0.984 | Escherichia coli IAI1 0.99 | Eubacterium rectale 0.976 | [3] 1.01 | Lactobacillus gasseri 1.04 | Lactobacillus paracasei 0.851 | Odoribacter splanchnicus 0.992 | [4] 1.06 | Parabacteroides merdae 1.01

O=C(O)COc1ccc(Cl)c2cccnc12
inactive: Akkermansia muciniphila 0.981 | Bacteroides caccae 1.03 | Bacteroides clarus 1.03 | Bacteroides dorei 0.976 | Bacteroides stercoris 1.14 | [1] 0.997 | Bacteroides uniformis 1 | [2] 0.99 | Clostridium difficile 0.954 | Collinsella aerofaciens 1.02 | Coprococcus comes 0.997 | Escherichia coli ED1a 1.05 | Escherichia coli IAI1 1.04 | Eubacterium rectale 1.02 | [3] 1.11 | Lactobacillus gasseri 1.07 | Lactobacillus paracasei 1.01 | Odoribacter splanchnicus 1.01 | [4] 1 | Parabacteroides merdae 1

Cc1cc(CC(C)CC(C)(C)C)n(O)c(=O)c1.NCCO (stereo not given)
inactive: Akkermansia muciniphila 1.22 | Bacteroides caccae 0.993 | Bacteroides clarus 0.982 | Bacteroides dorei 0.99 | Bacteroides stercoris 0.932 | [1] 0.999 | Bacteroides uniformis 1 | [2] 0.991 | Clostridium difficile 0.977 | Collinsella aerofaciens 0.933 | Coprococcus comes 0.995 | Escherichia coli ED1a 1.04 | Escherichia coli IAI1 1 | Eubacterium rectale 0.788 | [3] 1.02 | Lactobacillus gasseri 0.971 | Lactobacillus paracasei 1.01 | Odoribacter splanchnicus 0.997 | [4] 1 | Parabacteroides merdae 1.03

S=C([S-])NCCNC(=S)[S-].S=C([S-])NCCNC(=S)[S-].[Mn+2].[Zn+2]
inactive: Akkermansia muciniphila 0.974 | Bacteroides caccae 1.02 | Bacteroides clarus 1.1 | Bacteroides dorei 1.06 | Bacteroides stercoris 1.06 | [1] 0.975 | Bacteroides uniformis 1.07 | [2] 1.03 | Clostridium difficile 0.994 | Collinsella aerofaciens 1.03 | Coprococcus comes 0.99 | Escherichia coli ED1a 0.996 | Escherichia coli IAI1 1.03 | Eubacterium rectale 1.22 | [3] 1.06 | Lactobacillus gasseri 1.03 | Lactobacillus paracasei 1.08 | Odoribacter splanchnicus 0.967 | [4] 1.01 | Parabacteroides merdae 1.01

O=C(O)COc1cccc(Cl)c1Cl
inactive: Akkermansia muciniphila 0.919 | Bacteroides caccae 0.947 | Bacteroides clarus 0.971 | Bacteroides dorei 0.962 | Bacteroides stercoris 1.02 | [1] 0.993 | Bacteroides uniformis 0.997 | [2] 0.989 | Clostridium difficile 1 | Collinsella aerofaciens 0.992 | Coprococcus comes 1.01 | Escherichia coli ED1a 0.987 | Escherichia coli IAI1 1.01 | Eubacterium rectale 1.04 | [3] 1.12 | Lactobacillus gasseri 1.11 | Lactobacillus paracasei 0.898 | Odoribacter splanchnicus 0.92 | [4] 0.994 | Parabacteroides merdae 0.986

CC(C)OC(=O)N[C@H](C(=O)N[C@H](C)c1nc2ccc(F)cc2s1)C(C)C
inactive: Akkermansia muciniphila 1.17 | Bacteroides caccae 0.963 | Bacteroides clarus 0.997 | Bacteroides dorei 0.934 | Bacteroides stercoris 0.982 | [1] 1.01 | Bacteroides uniformis 0.93 | [2] 1.06 | Clostridium difficile 0.942 | Collinsella aerofaciens 0.964 | Coprococcus comes 1.06 | Escherichia coli ED1a 0.989 | Escherichia coli IAI1 1 | Eubacterium rectale 1.13 | [3] 1.16 | Lactobacillus gasseri 0.859 | Lactobacillus paracasei 1.03 | Odoribacter splanchnicus 1.02 | [4] 0.847 | Parabacteroides merdae 1

CN(C)C(=O)SCCCCOc1ccccc1
inactive: Akkermansia muciniphila 0.993 | Bacteroides caccae 0.957 | Bacteroides clarus 0.967 | Bacteroides dorei 0.99 | Bacteroides stercoris 0.915 | [1] 0.973 | Bacteroides uniformis 0.992 | [2] 0.984 | Clostridium difficile 0.983 | Collinsella aerofaciens 0.993 | Coprococcus comes 0.968 | Escherichia coli ED1a 0.98 | Escherichia coli IAI1 0.962 | Eubacterium rectale 1.12 | [3] 0.958 | Lactobacillus gasseri 1.01 | Lactobacillus paracasei 0.975 | Odoribacter splanchnicus 0.981 | [4] 0.938 | Parabacteroides merdae 0.961

CC(C)Nc1nc(N)nc(Cl)n1
inactive: Akkermansia muciniphila 0.991 | Bacteroides caccae 1.03 | Bacteroides clarus 1.03 | Bacteroides dorei 1.01 | Bacteroides stercoris 1.07 | [1] 1.04 | Bacteroides uniformis 1.01 | [2] 1 | Clostridium difficile 1.03 | Collinsella aerofaciens 1.02 | Coprococcus comes 1.01 | Escherichia coli ED1a 1.01 | Escherichia coli IAI1 1.05 | Eubacterium rectale 1.01 | [3] 1.05 | Lactobacillus gasseri 0.98 | Lactobacillus paracasei 0.96 | Odoribacter splanchnicus 1.06 | [4] 1.06 | Parabacteroides merdae 1.04

CCOc1ccc(C2(C(=O)OC(C#N)c3cccc(Oc4ccccc4)c3)CC2(Cl)Cl)cc1 (stereo not given)
inactive: Akkermansia muciniphila 1.08 | Bacteroides caccae 0.968 | Bacteroides clarus 1.02 | Bacteroides dorei 0.94 | Bacteroides stercoris 1.04 | [1] 0.993 | Bacteroides uniformis 0.957 | [2] 0.911 | Clostridium difficile 1.01 | Collinsella aerofaciens 0.982 | Coprococcus comes 1.03 | Escherichia coli ED1a 1.01 | Escherichia coli IAI1 0.981 | Eubacterium rectale 1.06 | [3] 1.07 | Lactobacillus gasseri 0.848 | Lactobacillus paracasei 1 | Odoribacter splanchnicus 1.03 | [4] 0.93 | Parabacteroides merdae 0.943

CCN(Cc1c(F)cccc1Cl)c1c([N+](=O)[O-])cc(C(F)(F)F)cc1[N+](=O)[O-]
active: Bacteroides stercoris 0.27
inactive: Akkermansia muciniphila 0.852 | Bacteroides caccae 0.822 | Bacteroides clarus 0.831 | Bacteroides dorei 1.02 | [1] 0.934 | Bacteroides uniformis 1.03 | [2] 0.909 | Clostridium difficile 0.99 | Collinsella aerofaciens 0.829 | Coprococcus comes 0.784 | Escherichia coli ED1a 0.982 | Escherichia coli IAI1 0.986 | Eubacterium rectale 0.896 | [3] 0.937 | Lactobacillus gasseri 0.896 | Lactobacillus paracasei 1.03 | Odoribacter splanchnicus 1.03 | [4] 0.934 | Parabacteroides merdae 0.903

CCCCCCCCSCCO
inactive: Akkermansia muciniphila 1.06 | Bacteroides caccae 0.954 | Bacteroides clarus 0.967 | Bacteroides dorei 1.02 | Bacteroides stercoris 0.918 | [1] 0.975 | Bacteroides uniformis 1 | [2] 1.04 | Clostridium difficile 0.983 | Collinsella aerofaciens 0.949 | Coprococcus comes 0.974 | Escherichia coli ED1a 0.955 | Escherichia coli IAI1 0.936 | Eubacterium rectale 1.04 | [3] 0.902 | Lactobacillus gasseri 0.94 | Lactobacillus paracasei 0.93 | Odoribacter splanchnicus 1.03 | [4] 0.915 | Parabacteroides merdae 0.966
